Reference: ChEMBL document CHEMBL3988442, “University of Dundee, Small-Polar-MMV Screening Library” (2021)
For some of these results: Entries with a potency or affinity are not part of this list.

Experiments:
Design in all cases: scale not given: direction of the effect not stated beside the values
[1] = biological target: Protein translocase subunit SecA (Escherichia coli (strain K12)) (UniProt P10408); test: Assay to Identify E. coli SecA ATPase Inhibitors; type: functional; settings: 30 µM
[2] = biological target: T1, Ubiquitin-activating enzyme e1, putative (Leishmania donovani (strain BPK282A1)) (UniProt E9BSI1); test: Leishmania donovani Ubiquitin Activating Enzyme (LdE1); type: functional; settings: 30 µM
T1 sequence (whole entry): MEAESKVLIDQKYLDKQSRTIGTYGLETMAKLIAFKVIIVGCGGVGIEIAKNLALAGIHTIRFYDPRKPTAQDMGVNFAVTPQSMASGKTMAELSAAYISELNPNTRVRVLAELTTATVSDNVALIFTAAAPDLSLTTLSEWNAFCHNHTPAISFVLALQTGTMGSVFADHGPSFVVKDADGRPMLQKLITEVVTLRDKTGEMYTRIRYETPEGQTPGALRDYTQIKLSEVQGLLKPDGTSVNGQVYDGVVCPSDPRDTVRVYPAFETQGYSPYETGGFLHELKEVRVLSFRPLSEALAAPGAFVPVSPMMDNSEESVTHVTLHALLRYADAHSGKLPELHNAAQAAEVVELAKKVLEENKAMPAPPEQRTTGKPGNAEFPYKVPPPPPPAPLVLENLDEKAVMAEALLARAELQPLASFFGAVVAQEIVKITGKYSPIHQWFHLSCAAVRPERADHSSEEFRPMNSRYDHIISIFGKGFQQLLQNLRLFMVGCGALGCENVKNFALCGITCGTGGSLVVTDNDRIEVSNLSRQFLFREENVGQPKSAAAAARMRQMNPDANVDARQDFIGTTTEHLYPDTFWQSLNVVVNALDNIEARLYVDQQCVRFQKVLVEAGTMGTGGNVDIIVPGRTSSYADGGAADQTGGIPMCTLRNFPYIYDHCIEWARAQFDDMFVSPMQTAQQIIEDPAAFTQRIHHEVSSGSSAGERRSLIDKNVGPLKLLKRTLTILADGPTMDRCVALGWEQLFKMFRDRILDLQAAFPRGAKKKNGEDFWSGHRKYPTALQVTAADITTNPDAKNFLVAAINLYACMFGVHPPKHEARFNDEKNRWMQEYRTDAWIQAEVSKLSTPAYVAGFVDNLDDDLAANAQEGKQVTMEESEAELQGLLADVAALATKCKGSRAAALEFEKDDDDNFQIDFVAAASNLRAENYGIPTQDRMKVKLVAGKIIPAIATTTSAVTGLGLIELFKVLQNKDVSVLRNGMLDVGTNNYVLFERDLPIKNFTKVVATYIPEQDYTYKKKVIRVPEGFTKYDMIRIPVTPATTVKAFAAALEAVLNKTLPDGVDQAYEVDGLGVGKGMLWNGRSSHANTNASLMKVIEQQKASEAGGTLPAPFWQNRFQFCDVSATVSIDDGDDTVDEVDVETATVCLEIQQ

[3] = biological target: AMP-activated protein kinase, AMPK (Homo sapiens) (UniProt P54646+O43741+P54619+Q9UGJ0+Q9Y478+Q13131+Q9UGI9); test: AMP-dependent Kinase enzyme assay. An in vitro enzyme assay that detects ADP turnover that is directly proportional to AMPK activity. This uses naive AMPK that is activated during the assay with MK-8722; type: functional; settings: 30 µM
[4] = biological target: Sialic acid-binding Ig-like lectin 9 (Homo sapiens) (UniProt Q9Y336); test: Hs-Siglec9 ALPHAscreen SOP 20170721; settings: 10 µM
Sequence of Sialic acid-binding Ig-like lectin 9 (Homo sapiens) (Q9Y336 whole entry): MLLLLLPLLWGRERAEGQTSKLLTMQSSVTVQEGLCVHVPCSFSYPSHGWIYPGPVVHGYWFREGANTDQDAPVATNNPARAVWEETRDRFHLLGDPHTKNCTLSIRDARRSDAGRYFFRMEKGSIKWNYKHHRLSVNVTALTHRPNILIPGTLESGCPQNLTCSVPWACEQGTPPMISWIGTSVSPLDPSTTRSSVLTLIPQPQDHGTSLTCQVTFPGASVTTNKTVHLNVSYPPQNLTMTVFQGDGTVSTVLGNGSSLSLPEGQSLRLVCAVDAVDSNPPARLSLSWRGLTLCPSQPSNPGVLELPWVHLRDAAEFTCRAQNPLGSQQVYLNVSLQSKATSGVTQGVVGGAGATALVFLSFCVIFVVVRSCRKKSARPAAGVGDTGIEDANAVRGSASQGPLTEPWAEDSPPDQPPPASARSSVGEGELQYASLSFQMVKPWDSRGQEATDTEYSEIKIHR

Trypanosoma cruzi = test: Trypanosoma cruzi phosphomannomutase and mannose-1-phosphate guanylyltransferase assay; type: functional; settings: 10 µM
[5] = biological target: T2, Arginase-2, mitochondrial (Homo sapiens) (UniProt P78540); test: in vitro enzyme assay to detect the production of urea directly proportional to the activity of Arginase II; type: functional; settings: 33.3 µM; note: in the data most compounds retested in dose-response had high values
T2 sequence (whole entry): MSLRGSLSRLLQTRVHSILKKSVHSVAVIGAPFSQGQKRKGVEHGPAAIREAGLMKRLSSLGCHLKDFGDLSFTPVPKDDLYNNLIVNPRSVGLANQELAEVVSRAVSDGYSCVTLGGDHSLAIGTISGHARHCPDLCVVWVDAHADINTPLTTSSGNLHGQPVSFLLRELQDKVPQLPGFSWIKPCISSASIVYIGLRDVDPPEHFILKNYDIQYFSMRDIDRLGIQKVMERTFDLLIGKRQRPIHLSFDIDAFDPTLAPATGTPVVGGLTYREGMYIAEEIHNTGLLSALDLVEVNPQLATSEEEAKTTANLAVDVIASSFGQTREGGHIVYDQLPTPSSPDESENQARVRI

[6] = biological target: T3, Proteasome subunit beta (Trypanosoma cruzi) (UniProt O96673); test: Trypanosoma cruzi proteasome chymotrypsin-like activity (TcProtChymo) assay.; note: in the data most compounds retested in dose-response had high values; type: functional; settings: 9.37 µM
T3 sequence (whole entry): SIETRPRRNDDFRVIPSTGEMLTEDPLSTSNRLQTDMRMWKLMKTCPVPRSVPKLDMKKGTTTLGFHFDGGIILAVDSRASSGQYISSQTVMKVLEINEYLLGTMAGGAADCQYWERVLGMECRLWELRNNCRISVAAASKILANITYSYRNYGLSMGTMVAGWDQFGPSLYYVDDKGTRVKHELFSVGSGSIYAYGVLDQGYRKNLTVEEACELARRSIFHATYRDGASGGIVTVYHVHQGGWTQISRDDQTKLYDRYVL

Homo sapiens = organism: Homo sapiens; test: To identify inhibition of the IFN signalling (Jak-Stat) pathway via expression of an eGFP reporter gene under the control of an IFN-stimulated response element (ISRE) containing MxA promoter.; type: functional; settings: 30 µM
[7] = biological target: T4, Tyrosyl-tRNA synthetase, putative (Trypanosoma cruzi (strain CL Brener)) (UniProt Q4DSP6); test: Trypanosoma cruzi tyrosyl tRNA synthetase (TcYRS) _High Tyrosine SOP; type: functional; settings: 30 µM; note: in the data most compounds retested in dose-response had high values
T4 sequence (whole entry): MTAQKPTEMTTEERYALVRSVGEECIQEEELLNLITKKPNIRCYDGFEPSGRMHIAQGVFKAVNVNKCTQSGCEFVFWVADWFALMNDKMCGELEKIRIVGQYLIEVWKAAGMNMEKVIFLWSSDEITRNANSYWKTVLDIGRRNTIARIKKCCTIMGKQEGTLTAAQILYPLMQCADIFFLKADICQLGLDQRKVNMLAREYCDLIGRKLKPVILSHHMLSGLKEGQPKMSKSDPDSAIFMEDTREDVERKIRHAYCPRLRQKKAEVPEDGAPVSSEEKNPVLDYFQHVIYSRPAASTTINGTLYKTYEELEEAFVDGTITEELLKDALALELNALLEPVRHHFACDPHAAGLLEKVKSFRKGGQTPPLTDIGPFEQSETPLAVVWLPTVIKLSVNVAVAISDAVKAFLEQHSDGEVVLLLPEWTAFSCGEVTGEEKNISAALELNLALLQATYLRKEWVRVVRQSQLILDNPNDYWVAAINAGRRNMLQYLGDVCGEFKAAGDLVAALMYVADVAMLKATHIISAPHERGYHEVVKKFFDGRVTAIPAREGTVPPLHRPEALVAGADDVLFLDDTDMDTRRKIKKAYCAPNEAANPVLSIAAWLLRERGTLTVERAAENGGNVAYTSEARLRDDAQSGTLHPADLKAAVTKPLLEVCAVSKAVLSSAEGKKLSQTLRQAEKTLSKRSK

[8] = biological target: T4, Tyrosyl-tRNA synthetase, putative (Trypanosoma cruzi (strain CL Brener)); test: Trypanosoma cruzi tyrosyl tRNA synthetase (TcYRS) SOP; type: functional; settings: 30 µM
[9] = biological target: Chromo domain-containing protein 1 (Saccharomyces cerevisiae (strain ATCC 204508 / S288c) (Baker's yeast)) (UniProt P32657); test: ScCHD-1 Enzyme Inhibition Assay; type: functional; settings: 30 µM; note: in the data most compounds retested in dose-response had high values
Sequence of Chromo domain-containing protein 1 (Saccharomyces cerevisiae (strain ATCC 204508 / S288c) (Baker's yeast)) (P32657 whole entry, the tested form may be a part): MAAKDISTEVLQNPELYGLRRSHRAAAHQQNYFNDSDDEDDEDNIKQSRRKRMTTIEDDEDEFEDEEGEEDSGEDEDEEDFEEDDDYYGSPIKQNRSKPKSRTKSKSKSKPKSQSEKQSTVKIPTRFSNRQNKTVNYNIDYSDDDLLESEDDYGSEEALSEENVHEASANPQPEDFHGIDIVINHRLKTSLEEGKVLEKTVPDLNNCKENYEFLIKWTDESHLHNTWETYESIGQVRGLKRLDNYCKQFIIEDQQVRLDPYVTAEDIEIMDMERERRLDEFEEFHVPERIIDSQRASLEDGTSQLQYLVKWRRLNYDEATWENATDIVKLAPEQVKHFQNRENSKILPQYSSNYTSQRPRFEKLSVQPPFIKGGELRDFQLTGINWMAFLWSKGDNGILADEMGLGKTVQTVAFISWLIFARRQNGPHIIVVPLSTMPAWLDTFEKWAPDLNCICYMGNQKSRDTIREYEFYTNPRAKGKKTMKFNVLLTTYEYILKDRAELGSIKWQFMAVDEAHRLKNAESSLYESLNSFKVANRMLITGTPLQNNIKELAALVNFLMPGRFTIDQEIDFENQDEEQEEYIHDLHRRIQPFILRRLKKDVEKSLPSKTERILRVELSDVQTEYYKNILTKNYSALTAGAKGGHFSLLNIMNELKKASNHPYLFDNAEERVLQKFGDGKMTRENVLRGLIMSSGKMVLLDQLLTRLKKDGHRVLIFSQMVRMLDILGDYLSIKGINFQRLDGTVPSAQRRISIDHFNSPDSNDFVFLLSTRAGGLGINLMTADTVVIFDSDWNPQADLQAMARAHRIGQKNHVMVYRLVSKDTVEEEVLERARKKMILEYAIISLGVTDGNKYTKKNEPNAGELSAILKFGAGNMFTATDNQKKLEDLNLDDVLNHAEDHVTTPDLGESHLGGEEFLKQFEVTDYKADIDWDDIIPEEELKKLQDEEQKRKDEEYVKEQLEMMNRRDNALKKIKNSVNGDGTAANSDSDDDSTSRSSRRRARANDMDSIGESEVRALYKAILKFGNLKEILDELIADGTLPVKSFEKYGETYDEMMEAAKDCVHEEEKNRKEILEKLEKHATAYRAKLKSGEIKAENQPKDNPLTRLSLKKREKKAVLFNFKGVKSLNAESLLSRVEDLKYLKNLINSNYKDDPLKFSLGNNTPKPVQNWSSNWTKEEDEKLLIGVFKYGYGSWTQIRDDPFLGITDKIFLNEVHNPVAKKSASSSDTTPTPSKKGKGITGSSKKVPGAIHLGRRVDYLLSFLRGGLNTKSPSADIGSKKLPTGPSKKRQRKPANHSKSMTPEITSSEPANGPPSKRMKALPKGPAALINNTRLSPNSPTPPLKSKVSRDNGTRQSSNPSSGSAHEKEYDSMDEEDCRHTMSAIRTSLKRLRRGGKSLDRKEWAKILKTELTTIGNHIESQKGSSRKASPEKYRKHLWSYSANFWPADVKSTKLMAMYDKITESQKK

Sequence of Protein translocase subunit SecA (Escherichia coli (strain K12)) (P10408 whole entry): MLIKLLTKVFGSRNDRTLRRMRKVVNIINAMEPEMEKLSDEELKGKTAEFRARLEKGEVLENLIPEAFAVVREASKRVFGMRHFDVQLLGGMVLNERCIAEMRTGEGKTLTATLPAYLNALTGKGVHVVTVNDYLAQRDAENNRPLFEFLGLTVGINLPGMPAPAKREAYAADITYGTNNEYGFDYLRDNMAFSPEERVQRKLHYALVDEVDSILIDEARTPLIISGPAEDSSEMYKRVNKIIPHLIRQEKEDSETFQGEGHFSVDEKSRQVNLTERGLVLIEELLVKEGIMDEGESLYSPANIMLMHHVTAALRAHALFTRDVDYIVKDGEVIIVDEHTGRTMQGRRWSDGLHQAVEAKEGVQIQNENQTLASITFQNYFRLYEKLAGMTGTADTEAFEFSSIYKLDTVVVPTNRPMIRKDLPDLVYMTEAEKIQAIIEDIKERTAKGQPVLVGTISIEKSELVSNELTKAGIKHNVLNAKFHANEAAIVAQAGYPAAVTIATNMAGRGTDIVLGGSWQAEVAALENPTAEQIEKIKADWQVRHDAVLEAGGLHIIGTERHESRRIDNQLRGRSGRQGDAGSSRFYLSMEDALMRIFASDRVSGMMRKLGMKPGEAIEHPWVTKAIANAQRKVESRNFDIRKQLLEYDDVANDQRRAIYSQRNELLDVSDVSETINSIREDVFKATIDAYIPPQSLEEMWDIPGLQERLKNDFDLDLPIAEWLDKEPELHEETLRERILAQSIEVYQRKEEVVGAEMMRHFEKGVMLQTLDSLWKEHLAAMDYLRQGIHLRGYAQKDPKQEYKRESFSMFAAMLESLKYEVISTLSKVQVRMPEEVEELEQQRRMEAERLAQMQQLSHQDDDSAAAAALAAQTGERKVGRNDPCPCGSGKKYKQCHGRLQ

Question: What does the source list for `CCc1nc2n(n1)CC(NCC(=O)Nc1cc(C)on1)CC2` (stereo not given)?
Answer: Percent Effect [1]: -7.96%; Percent Effect [2]: 5.06%; Percent Effect [3]: -1.49%; Percent Effect [4]: 2.07%; Percent Effect (Trypanosoma cruzi): -7.27%; Percent Effect [5]: 0.38%; Percent Effect [6]: 17.1%; Percent Effect (Homo sapiens): 22.4%; Percent Effect [7]: -3.45%; Percent Effect [8]: -8.86%; Percent Effect [9]: -4.18%

Question: Which results are given for `CCOc1ncccc1CNC(=O)N1CCCC1c1ccncc1` (stereo not given)?
Answer: Percent Effect [1]: -1.89%; Percent Effect [2]: 5.33%; Percent Effect [3]: -2.16%; Percent Effect [4]: 2.11%; Percent Effect (Trypanosoma cruzi): -7.3%; Percent Effect [5]: 4.17%; Percent Effect [6]: 8.37%; Percent Effect (Homo sapiens): 12.2%; Percent Effect [7]: 4.92%; Percent Effect [8]: 13.6%; Percent Effect [9]: -7.62%

Question: With `N#Cc1ccccc1CN1C[C@@H]2CC[C@H](C1)N(Cc1cscn1)C2=O` as the molecule, how does the Percent Effect [1] read?
Answer: Its Percent Effect is -1.93%.

Question: What about the Percent Effect [2] of the same molecule?
Answer: The Percent Effect was 5.41%.

Question: And the Percent Effect [3]?
Answer: Its Percent Effect is -3.34%.

Question: What about the Percent Effect [4] of the same molecule?
Answer: Its Percent Effect is 8.56%.

Question: And the Percent Effect (Trypanosoma cruzi)?
Answer: Its Percent Effect is -2.9%.

Question: What about the Percent Effect [5] of the same molecule?
Answer: The Percent Effect was -1.91%.

Question: What about the Percent Effect [6] of the same molecule?
Answer: Its Percent Effect is 9.14%.

Question: And the Percent Effect (Homo sapiens)?
Answer: The Percent Effect was -7.44%.

Question: And the Percent Effect [7]?
Answer: Its Percent Effect is 3.7%.

Question: And the Percent Effect [8]?
Answer: The Percent Effect was -14.6%.

Question: What about the Percent Effect [9] of the same molecule?
Answer: The Percent Effect was -3.95%.

Question: `COc1ccccc1C1CNC(=O)c2nc(-c3cnn(C)c3)[nH]c2C1` (stereo not given) was tested. Which Percent Effect [1] did it give?
Answer: The Percent Effect was 0.9%.

Question: What about the Percent Effect [2] of the same molecule?
Answer: Its Percent Effect is 10.8%.

Question: What about the Percent Effect [3] of the same molecule?
Answer: The Percent Effect was -0.668%.

Question: And the Percent Effect [4]?
Answer: Its Percent Effect is 22.2%.

Question: What about the Percent Effect (Trypanosoma cruzi) of the same molecule?
Answer: Its Percent Effect is 3.48%.

Question: What about the Percent Effect [5] of the same molecule?
Answer: Its Percent Effect is 1.43%.

Question: And the Percent Effect [6]?
Answer: The Percent Effect was 10%.

Question: And the Percent Effect (Homo sapiens)?
Answer: The Percent Effect was 5.8%.

Question: And the Percent Effect [7]?
Answer: Its Percent Effect is 5.82%.

Question: What about the Percent Effect [8] of the same molecule?
Answer: Its Percent Effect is 17.1%.

Question: And the Percent Effect [9]?
Answer: Its Percent Effect is -0.454%.

Question: Which Percent Effect [1] does the source give for `CC(=O)Nc1nc(C(=O)NCc2ccc(N3CCCCCC3)nc2)cs1` here?
Answer: The Percent Effect was -1.32%.

Question: And the Percent Effect [2]?
Answer: The Percent Effect was 24.1%.

Question: And the Percent Effect [3]?
Answer: Its Percent Effect is 5.19%.

Question: What about the Percent Effect [4] of the same molecule?
Answer: Its Percent Effect is -5.11%.

Question: And the Percent Effect (Trypanosoma cruzi)?
Answer: Its Percent Effect is -1.13%.

Question: What about the Percent Effect [5] of the same molecule?
Answer: The Percent Effect was -4.09%.

Question: And the Percent Effect [6]?
Answer: Its Percent Effect is 20.6%.

Question: What about the Percent Effect (Homo sapiens) of the same molecule?
Answer: Its Percent Effect is 29.2%.

Question: And the Percent Effect [7]?
Answer: The Percent Effect was 4.17%.

Question: And the Percent Effect [8]?
Answer: Its Percent Effect is 22.8%.

Question: What about the Percent Effect [9] of the same molecule?
Answer: The Percent Effect was -18.9%.
